Ba CapD inh: Bacillus anthracis CapD inhibitors, primary screen, biochemical, fluorescence intensity | CapD gamma-glutamyltranspeptidase (Bacillus anthracis Ames Ancestor) | purified CapD enzyme, fluorescence intensity read-out; hits give low values | z-score (test concentration not listed) | 0.23% of 140,000 active | AID 492967, 2010; in the data active = z-score mostly below about -2.9, no sharp cut-off; inactive = mostly above about -1.9
Hits are given with their value; - = inactive. Many of the other results were omitted from the sample, so hits are more common in it than they were.

SMILES	Ba CapD inh
Cc1ccccc1Cn1cc(S(=O)(=O)CC(=O)Nc2ccc3c(c2)OCCO3)c2ccccc21	-
O=S(=O)(NC1CCN(Cc2ccccc2)CC1)c1ccc(-n2cccn2)cc1	-
FC(F)(F)c1ccc(-n2nnnc2-c2cnccc2C(F)(F)F)cc1	-
COC(=O)C(C)Nc1ccc(C)cc1 (stereo not given)	-
Cc1nn2c(=O)/c(=C/C=C/c3ccccc3)sc2nc1=O	-
CCCC(=O)Oc1ccc(N(C(=O)CCC)S(=O)(=O)c2ccccc2)cc1	-
CCOC(=O)c1noc(C)c1-c1csc(N)n1	-
O=C1S/C(=C\C=C\c2ccco2)C(=O)N1CCCc1ccccc1	-
CC(C)c1ccc(C2=CC(=O)C=CC2=O)cc1	-
COc1cccc(OCC(=O)Nc2ccc(OC(C)=O)cc2C(=O)O)c1	-10.2
COC(=O)c1ccc(Cn2nc(C(F)(F)F)cc2C)o1	-
CCOc1cc(/C=C2\SC(=S)N(C(C(=O)O)C(C)C)C2=O)ccc1O (stereo not given)	-4.8
O=C(O)C1Sc2[nH]c(=O)sc2C2c3ccc(O)cc3OC(=O)C12 (stereo not given)	-8.8
COC(=O)CCc1c(C)nn(-c2ccc(C(=O)NC3CCOC3=O)cc2)c1C (stereo not given)	-
COc1cc(/C=C2\SC(=S)N(C(C(=O)O)C(C)C)C2=O)cc(OC)c1O (stereo not given)	-
O=C(NN1S(=O)(=O)c2ccccc2S1(=O)=O)c1ccc(Br)cc1	-
CN(C)/C=C1\SC(=O)N(c2ccccc2)C1=O	-6.4
O=C(Cc1ncn[nH]1)NCCc1ccccc1	-5.8
O=C(C(O)c1ccccc1)N1N=C2CCCCC2C1(O)C(F)(F)F (stereo not given)	-
O=C1CCCc2nc(N3CCCCC3)sc21	-4.3
COc1ccc(/C=C(\C#N)c2nnc3n2CCCCC3)cc1	-
O=C(c1cc(-c2ccco2)on1)N(C1CCCCC1)C1CCCCC1	-
Cc1cc(N2CCC(C(=O)NC3CC3)CC2)n2nc(C)c(-c3ccc(Cl)cc3)c2n1	-
CC(=O)Oc1ccc(C2Nc3c(C(=O)c4ccccc4)cc(Cl)cc3C3C=CCC32)cc1 (stereo not given)	-
CC(=O)n1c(=O)sc2ccccc21	-
SMILES	Ba CapD inh
Cc1cc2ncc(C(=O)/C=C/N(C)C)c(C)n2n1	-5.1
O=C(NCCO)C1=NN=CC1	-
CCc1ccc(NS(=O)(=O)c2ccc3[nH]cc(C(=O)N4CCCC4)c(=O)c3c2)cc1	-5.94
CC(C)(C)c1ccc(-c2nnc(-c3ccccc3NC(=O)c3ccc(Cl)cc3)o2)cc1	-
CCc1ccc(C(=O)c2cc3ccc(O)cc3oc2=O)cc1	-
N#CCc1ccc(C(=O)c2ccc(Cl)cc2Cl)s1	-
CCc1ccc(/C=C2\C(=N)N3N=C(N4CCCC4)SC3=NC2=O)cc1	-
COc1ccc(CN2C(=O)c3ccccc3C2=O)cc1	-
N#C/C(=C\c1cccc(O)c1)C(=O)O	-
CC(C)(C)C1(C)OC(=O)C(=Cc2ccc(Br)o2)C(=O)O1 (stereo not given)	-5.1
CC(C)(C)C1(C)OC(=O)C(=Cc2ccccc2Cl)C(=O)O1 (stereo not given)	-
CN1/C(=C\C=Nc2ccc(C(=O)O)cc2)C(C)(C)c2ccccc21	-3.2
CCCNC(=O)Cc1ncn[nH]1	-
COc1cc(C(=O)NN2S(=O)(=O)c3ccccc3S2(=O)=O)cc(OC)c1OC	-
CCCCCCCCCC(=O)Nc1ccc(C(=O)Nc2cccc3c2C(=O)c2ccccc2C3=O)cc1	-
O=C1CC(c2nc3ccccc3[nH]2)CN1c1ccccc1 (stereo not given)	-
Cc1cc(-c2ccccc2)nc(SCc2ccc(Cl)c(Cl)c2)c1C#N	-
O=C(Cn1c(=S)[nH]c2ccccc21)c1ccc(-c2ccccc2)cc1	-
CC(=O)N(C(C)=O)c1nc(-c2ccccc2)cn1/N=C/c1ccccc1	-7.1
CCc1cc(C(=O)Nc2sccc2C(N)=O)cs1	-
CCNC(=S)N1CCN(CCN=C(C)c2c(C(F)(F)F)[nH]n(-c3nc4ccccc4s3)c2=O)CC1	-
Cc1noc(C)c1S(=O)(=O)N(CCC#N)Cc1ccccc1	-
N#CC1(C#N)[C@H](C(N)=O)[C@H]1c1ccccc1	-
COC(=O)c1ccc2[nH]c3c(c2c1)CCCC3	-
CCc1nc(CN2CCN(c3ccc(C(F)(F)F)cn3)CC2)c(C)[nH]1	-
SMILES	Ba CapD inh
O=C1/C(=C\c2ccc(Br)o2)CC/C1=C/c1ccc(Br)o1	-
CN1/C(=C/C(=O)CSC2CCCC2)C(C)(C)c2ccccc21	-
O=C(O)C1Nc2ccccc2C2C=CCC12 (stereo not given)	-8.8
Cc1cccc(N2CCN(C(=O)c3ccc4c(=O)[nH]c5c(C(=O)NC(C)C)sc(=S)n5c4c3)CC2)c1C	-3.9
N#COc1ccc(Oc2ccc(OC#N)cc2)cc1	-4.9
O=C(NCCCN1CCOCC1)c1nn2c(c1Cl)NC(c1ccc(Cl)cc1)CC2C(F)(F)F (stereo not given)	-
S=C(N/N=C\c1ccco1)Nc1ccccc1	-
CN(C)C(=S)SCN1CCCC1=O	-
Cc1c(Cl)cccc1NC(=O)c1cccs1	-
CCCNC(=O)c1cc(-c2ccco2)on1	-4.7
CC(Sc1ccccc1)C(=O)Nc1ccccc1Cl (stereo not given)	-
Oc1ccc(Cl)cc1C1=Nc2ccccc2N=C(c2ccc(F)cc2)C1	-
C=CCc1cc(OC)cc(CC=C)c1O	-
CCN(c1ccc(OC)cc1)S(=O)(=O)c1ccc2c(c1)OCC(C(=O)N1CCCC1)O2 (stereo not given)	-
Cc1ccc2scc(N3CCOCC3)c(=O)c2c1	-4.2
Cc1c(Nc2nc3nonc3nc2Nc2c(C)n(C)n(-c3ccccc3)c2=O)c(=O)n(-c2ccccc2)n1C	-
O=C1C(=O)N(CCCN2CCOCC2)C(c2ccccc2F)/C1=C(\O)c1ccc(F)cc1 (stereo not given)	-
CC1(C)CC(C)(c2ccc(OC(=O)c3ccccc3)cc2OC(=O)c2ccccc2)N(c2ccccc2)C(=S)N1 (stereo not given)	-
Cc1ccccc1NC(=O)/C(C#N)=C(\Nc1ccccc1)SCc1ccc(Cl)cc1	-
CN1CCN(c2ccc(S(C)(=O)=O)cc2NC(=O)C2CCN(c3ccc(C(F)(F)F)cn3)CC2)CC1	-
O=C(CSc1ncnc2c1nnn2-c1ccc(F)cc1)N1CCCc2ccccc21	-
O=C(CSc1nnc(Cc2cc(=O)[nH]c(=O)[nH]2)n1-c1ccccc1)N1CCCC1	-
Cc1noc(/C=C/N2CCOCC2)c1S(=O)(=O)N(C)CC(=O)NC1CCCCC1	-5.5
O=C(Nc1ccccc1)OC1C2CCCC1C(N1CCCCC1)CC2 (stereo not given)	-
CCSc1ncccc1C(N)=O	-
SMILES	Ba CapD inh
Cc1ccccc1C(=O)Nc1c(C(=O)N2CCOCC2)oc2ccccc12	-
CCC(=S)/C=C1/Sc2ccc(Cl)cc2N1CC	-
CSC(=CC(=O)c1cccc2ccccc12)SC	-
CN(C)C(=O)c1cn(-c2ccccc2)c(=O)c2ccccc12	-
O=C(COc1ccccc1)Nc1ccc(-c2cn3cccnc3n2)cc1	-
COc1ccc(-c2[nH]ncc2-c2cnccn2)cc1	-
c1ccc(N2CCN(c3c4c(nc5nncn35)CCC4)CC2)cc1	-
CCc1cc2c(cc1-c1csc(Nc3ccccc3Cl)n1)C(C)(C)CCC2(C)C	-
N#Cc1ccc(Oc2ccccc2)cc1C#N	-
O=C(Cc1ccccc1)c1ccc(O)cc1	-
COc1cc2c(cc1OC)C(Nc1ccc(Cl)c(Cl)c1)=NC(C)(C)C2	-
O=C(O)CCN1C(=O)/C(=C\c2ccccc2)SC1=S	-
CC1=NN(c2ccc(C(=O)O)cc2)C(=O)C1	-
COc1ccc(Sc2cc3ccccc3nc2-c2ccc(Cl)cc2)cc1	-
COc1ccc(/C=C2\CCCC3=C2OC(N)=C(C#N)C3c2ccc(OC)cc2)cc1 (stereo not given)	-
